101 molecules from PubChem BioAssay AID1259343 (VanderVen Lab, College of Veterinary Medicine, Cornell …, 2017) can be followed below.

The campaign covered roughly 6,200 compounds. About 2,900 (47%) were called active. So high a share suggests a set chosen from earlier hits. The list shows a part of the results. A number with no mark means an inactive call. No stated cut-off is given here; in the data, active means inhibition above about 50%; inactive means the rest.

Broadly, the inhibition is the change of the read-out against control, counted positive when it falls.

The nature of this experiment: Mycobacterium tuberculosis growth inhibition, primary screen (AID 1259343). To be noted: inhibition: at 10 µM, stronger effect = higher value; outcome: 10 uM.
Regarding `CC(C)(O)C#Cc1ccc(C(=O)NCc2cnn(-c3ccc(F)cc3)c2)o1`, the inhibition was 36.3%.

As for `CCc1ccc(CN(C)Cc2nc(COc3ccccc3)no2)nc1`, the inhibition was 93.7% (active).

On to `O=S(=O)(Nc1ccccc1Br)c1ccccc1Br`, for which the inhibition was 91.4% (active).

Regarding `Cc1nc2ccc(I)cn2c1C=NNc1ccc(Cl)cc1`, the inhibition is 17.7%.

In the case of `C/C(=N/OC(=O)c1ccc(-c2ccccc2)cc1)C(C)(C)C`, the inhibition was 65.6% (active).

Take `c1ccc(OCc2noc(COc3ccc4ncccc4c3)n2)cc1`: the inhibition was 64.9% (active).

Regarding `S=c1[nH]nc(COc2ccc(Cl)cc2Cl)o1`, the inhibition was 79.7% (active).

For the molecule `CCCCc1ccc(N2C(N)=CS/C2=C(/C#N)S(=O)(=O)c2ccccc2)cc1`, the inhibition was 89.6% (active).

As to `CNC(=O)COc1ccc(-c2cccc(-n3cccn3)c2)cc1`, the inhibition is 54.7% (active).

For `CCCC1C=CCN1C(=O)c1cc(COc2ccc3c(c2)OCO3)[nH]n1` (stereo unspecified), the inhibition was 31.8%.

As for `CN(C)C(=O)CSc1nnc(-c2ccc(Br)cc2)o1`, the inhibition is 78.2% (active).

`COCC(=O)Nc1nc2cc(C(F)(F)F)ccc2n1Cc1ccco1`: the inhibition is 62.6% (active).

As to `CC(Nc1cccc(OC(F)(F)F)c1)C(=O)Nc1cccnc1Cl` (stereo unspecified), the inhibition was -51.8%.

As for `Cn1nnnc1SCc1nc(-c2cccc(C(F)(F)F)c2)no1`, the inhibition is -6.38%.

For the molecule `OCC#CCSc1nnc(-c2cccc(Br)c2)o1`, the inhibition was -10.9%.

For `COC(=O)NNC(=S)NC(=O)C12CC3CC(CC(C3)C1)C2`, the inhibition is 97.8% (active).

Consider `CN(Cc1cccc(F)c1)C(=O)c1ccc(NC(=O)C2CC2)s1`, for which the inhibition is -11.3%.

`N=C1SCC(=O)N1c1ncc(Cc2ccccc2)s1`: the inhibition was 102% (active).

On to `Cc1noc(CNc2cc(Cl)ccc2Oc2ccccc2)n1`, for which the inhibition is 33.9%.

Take `COc1cccc(-c2nc3ccc(-c4cccc(Cl)c4)cn3c2CN2CCNCC2)c1`: the inhibition was 23.2%.

Regarding `O=C(O)c1cc(Oc2ccc([N+](=O)[O-])cc2)cc(Oc2ccc([N+](=O)[O-])cc2)c1`, the inhibition is 60.2% (active).

Turning to `COc1ccc(NC(=O)N2CCCC(C(=O)c3sccc3C)C2)cc1OC` (stereo unspecified), the inhibition is 23.7%.

Take `O=C1NC(=O)/C(=C/c2csc(-c3ccccc3)n2)S1`: the inhibition was 59.2% (active).

With `O=C(NC1CC1)N1CCN(Cc2ccc(-c3ccccc3F)s2)CC1`, the inhibition is 97.6% (active).

With `Cc1cn2nc(NC3CCc4ccccc43)sc2n1` (stereo unspecified), the inhibition was 41.4%.

For the molecule `CC(C)C(=O)Nc1ccc(OCC(F)(F)F)c(C#N)c1`, the inhibition was -16.8%.

As to `OCCN(C=NC1=NN(c2cccc(C(F)(F)F)c2)CC1)CCO`, the inhibition was 83.2% (active).

In the case of `Nc1nc(CSc2nnc(C3CC3)n2C2CC2)nc(Nc2ccc(F)cc2)n1`, the inhibition is -0.78%.

With `Cc1csc(Sc2ccc(NC(=O)c3cnn(C)c3C)cc2)n1`, the inhibition is 16.3%.

As to `CCOc1ccccc1C(=O)Oc1ccc2ccc(O)cc2c1`, the inhibition is 40.6%.

Turning to `O=C(Nc1cccc(-c2cccc(Cl)c2)c1)C1CCN(C(=O)CCn2cnnn2)CC1`, the inhibition is 90.2% (active).

`Cn1c(=NN=Cc2ccccc2C(F)(F)F)sc2ccccc21`: the inhibition was -39.7%.

As to `COc1ccc(CCN(Cc2ccc(C)o2)C(=O)CN(C(=O)c2ccccc2Cl)C2CC2)cc1OC`, the inhibition is -5.97%.

For `CCCNC(=O)CSc1nc2ccccc2o1`, the inhibition was -21.7%.

Consider `COCCOc1ccc(CNS(=O)(=O)c2ccc(F)c(Cl)c2)cc1`, for which the inhibition was 30.9%.

Turning to `CCOC(=O)c1ccc(NC(=O)CSc2nc(=O)n3ccccc3n2)cc1`, the inhibition was 90.4% (active).

For the molecule `O=C(NC1CCCC1)c1ccccc1NS(=O)(=O)c1ccc(F)c(F)c1F`, the inhibition is 18.7%.

As for `CCOc1ccc(NC(=O)c2nc(C)n(-c3ccc(Cl)cc3)n2)cc1`, the inhibition was 94.3% (active).

Turning to `S=C(Nc1ccc(Cl)cc1)Nc1ccc2cn[nH]c2c1`, the inhibition is 37.2%.

`CCN=c1scc(-c2ccco2)n1N=Cc1ccc2c(c1)OCO2`: the inhibition was 23.9%.

With `Cc1nc(C(C)C)sc1C(=O)Nc1nc2ccccc2[nH]1`, the inhibition is 100% (active).

With `COc1ccc(-c2c(NC(=O)c3ccco3)oc3c(C)cccc3c2=O)cc1`, the inhibition is 19.2%.

Take `CCCc1nc(C(=O)N2CCOC(c3ccc(Cl)cc3)C2)cs1` (stereo unspecified): the inhibition was 28.4%.

In the case of `Fc1ccccc1N1CCN(Cc2nc(Cc3ccccc3Cl)no2)CC1`, the inhibition result was “inactive”.

As for `O=[N+]([O-])c1cccc(-c2csc(Nc3ccc(Cl)cc3)n2)c1`, the inhibition was 88.3% (active).

With `Cn1nnc2c(Nc3ccc(Nc4ccccc4)cc3)ncnc21`, the inhibition is 9.73%.

As for `Cc1ccc(Cl)c2sc(N3CCNCC3)nc12`, the inhibition was 100% (active).

For the molecule `CCc1ccccc1Oc1nc(NC(C)C)nc2ccsc12`, the inhibition is 31.8%.

As for `O=C(Cn1nc(-c2ccc(F)cc2)oc1=O)N1CCSc2ccccc21`, the inhibition is 80.5% (active).

Take `O=C(NCc1ccc(Cl)cc1)c1c(O)nc2sccn2c1=O`: the inhibition was 81.1% (active).

Regarding `Cn1c(=NC(=O)c2ccc3ccccc3n2)sc2ccccc21`, the inhibition was 45.5%.

For the molecule `COc1cccc(C2Oc3ccccc3C3CC(c4ccc5c(c4)OCCO5)=NN32)c1` (stereo unspecified), the inhibition was 103% (active).

`CC1CCCCC1NC(=O)Cn1ccc(C(F)(F)F)n1` (stereo unspecified): the inhibition is 94.9% (active).

On to `C(#Cc1ccccc1)CN1CCN(C/C=C/c2ccccc2)CC1`, for which the inhibition is 80.2% (active).

In the case of `Cc1ccc(NC(=O)CN2CSCC2=O)cc1OCC(F)F`, the inhibition was 81.5% (active).

`O=[N+]([O-])c1cc(Cl)ccc1NS(=O)(=O)c1cccc(C(F)(F)F)c1`: the inhibition was -1.17%.

As for `COc1ccc(NC(=O)N(Cc2ccco2)C(C)c2nc3ccccc3c(=O)n2-c2ccccc2)cc1` (stereo unspecified), the inhibition was -7.33%.

On to `COCC(=O)Nc1nc2ccccc2n1C1CCCCC1`, for which the inhibition was 14.7%.

As for `CCOC(=O)CCCNC(=O)CSc1n[nH]c(-c2ccc(Br)cc2)n1`, the inhibition was 74.5% (active).

Turning to `c1cc(NC2CCCCCCC2)cc(-c2cnco2)c1`, the inhibition was 71.3% (active).

For `N#Cc1ccc(NC(=O)Cc2cccc(C(F)(F)F)c2)cc1Cl`, the inhibition was 8.71%.

For `Fc1ccc(C2C=C(c3ccccc3)Nc3nc(C(F)(F)F)nn32)cc1F` (stereo unspecified), the inhibition was 3.02%.

For `N#CCCSc1nc2ccc([N+](=O)[O-])cc2s1`, the inhibition was 52% (active).

Regarding `CC(=O)c1ccc(-c2ccc(Br)s2)cc1`, the inhibition is 37%.

In the case of `COc1ccccc1N(C)CC(=O)NC12CC3CC(CC(C3)C1)C2`, the inhibition was 9.54%.

For `COC(=O)C1CCC2C3CC=C4CC(O)CCC4(C)C3CCC12C` (stereo unspecified), the inhibition is 79.9% (active).

As to `OC(COc1ccc(Cl)cc1)CSc1ccc(Br)cc1` (stereo unspecified), the inhibition was -20.4%.

Turning to `N#Cc1ccc(Nc2ccc(N3CCCC3)c(F)c2)nc1`, the inhibition was 48.8%.

Regarding `O=S(=O)(N1CCN(c2ccccc2)CC1)C(F)(F)C(F)(F)C(F)(F)C(F)(F)F`, the inhibition was 21.4%.

For the molecule `Cc1ccc(-c2csc3nc(C4CC4)[nH]c(=O)c23)c(C)c1`, the inhibition was 6.81%.

Regarding `Clc1cccc(COc2ccc3c(C4CC4)noc3n2)c1`, the inhibition was 76.8% (active).

As to `CN1CCc2c(sc(NC(=O)c3ccccc3)c2-c2nc3ccccc3s2)C1`, the inhibition was 29.3%.

Turning to `COc1cccc(-c2nnn(CCOc3ccccc3F)n2)c1`, the inhibition is 77.6% (active).

For `COc1cccc(C(=O)Nc2cc(-c3cccs3)nn2-c2nc(C)cc(=O)[nH]2)c1OC`, the inhibition was 100% (active).

For `Cc1nc(-c2ccc(NC(=O)C3CCOCC3)cc2)co1`, the inhibition is 88.5% (active).

With `O=C(NCc1ccccn1)Nc1cc(F)c(N2CCCC2)c(F)c1`, the inhibition was 38.7%.

Regarding `Cc1ccc(NC(=O)c2csc(NS(=O)(=O)c3cccs3)n2)cc1F`, the inhibition was 28.6%.

`Cc1sc(NC(=O)c2ccc3c(c2)CC(C)N3S(C)(=O)=O)nc1-c1ccc(F)cc1` (stereo unspecified): the inhibition is 44.9%.

On to `Clc1ccc(C2CC(c3ccc(Cl)cc3)n3ncnc3N2)cc1` (stereo unspecified), for which the inhibition is -10.5%.

As for `O=C(NC(=S)NC1CCCCCCC1)c1ccco1`, the inhibition is 63.9% (active).

On to `COc1ccc(N2CCN(C(=O)CCl)CC2)cc1`, for which the inhibition is 77.2% (active).

Consider `CCOc1ccc(OCCOc2cccc(C(F)(F)F)c2)cc1`, for which the inhibition was 84.9% (active).

With `CN1CCN(S(=O)(=O)c2ccc(SCCOc3ccccc3Cl)nc2)CC1`, the inhibition is 90% (active).

As for `Cc1cccc(-c2ccc(NC(=O)C3CCN(C(=O)CSc4ccncc4)CC3)cc2)c1`, the inhibition was 74.8% (active).

Turning to `O=C(Nc1ccc(-c2ccccc2)cc1Cl)C1CC1`, the inhibition is 92.4% (active).

On to `O=C(NCCc1ccc(F)cc1)c1ccc(-c2cccc(Cl)c2)s1`, for which the inhibition is 28.2%.

As for `Cc1ccc(CSc2nc(CC(=O)NC3CCCCC3)cs2)cc1`, the inhibition was 81.7% (active).

For `Cc1ccc(C(=O)N2CCCC(CCc3ccc(F)c(F)c3)C2)cc1O` (stereo unspecified), the inhibition was 7.31%.

For the molecule `Cc1ccccc1-c1cnnc(N2CCCC(COc3ccccc3F)C2)n1` (stereo unspecified), the inhibition was -23.4%.

On to `CC1CCCCC1Nc1ccc2nnc(C(F)(F)F)n2n1` (stereo unspecified), for which the inhibition was 22.4%.

For `CCCCn1c(O)c(C=Nc2cccc(C)c2)c(C)c(C#N)c1=O`, the inhibition was -35.7%.

As to `N#Cc1ccc(OS(=O)(=O)c2ccc(F)cc2)cc1`, the inhibition was 29.4%.

As for `O=C(COC1CCCCC1)Nc1ccc(-c2nccs2)cc1`, the inhibition is -7.41%.

With `Cc1cc(NC(=O)c2cccs2)n(-c2nc(C)c(C)c(=O)[nH]2)n1`, the inhibition is 98.8% (active).

For `O=C(O)C1CC=CCC1C(=O)Nc1ccc(N2CCN(c3cccc(Cl)c3Cl)CC2)cc1` (stereo unspecified), the inhibition is 21.6%.

Regarding `C=CCNC(=S)NN=C1CCC=C1CCCCC`, the inhibition is 21.5%.

`CONC(=O)c1oc2c(ccc3ccccc32)c1C`: the inhibition was 21.5%.

With `N[C@H]1CN[C@H](C(=O)N2CC(N3CCCCC3)C2)C1`, the inhibition is -19.7%.

Take `CN(Cc1ccsc1)Cc1cc(-c2ccccc2)no1`: the inhibition is 53.4% (active).

`CN(c1ccc(C(N)=O)nn1)C1CCc2ccccc2C1` (stereo unspecified): the inhibition was 60.2% (active).

Turning to `C=C(C)c1cccc(C(C)(C)NC(=O)Nc2ncccn2)c1`, the inhibition is -1.81%.
